Assay results reported in PubChem BioAssay (NCATS).
“And” between values parts separate entries of the source, which are not always exact repeats. Equal values may be shown once. Values without a mark were called inactive. Results filed as inconclusive are left out. Entries that show only a call come without a potency. The source made the active and inactive calls. Unless noted, calls follow the shape of the dose curve; as a rule, active = well fitted curve in the direction sought with a large enough effect; inconclusive = small, poorly fitted or top-dose-only effect, or another doubt; inactive = no such curve, though single readings can be large; an effect the other way counts as inactive or inconclusive.

Legend:
[1] = target: Thyroid hormone receptor beta (Homo sapiens) (UniProt P10828); assay: qHTS assay for small molecule antagonists of thyroid hormone receptor beta signaling (AID 588547; active = well fitted inhibition curve with a large enough effect in the signal ratio, with a control signal flat, not every such curve was filed as active; the % refers to the signal ratio;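 also: cells stimulated with 0.4 nM T3 agonist during compound exposure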); details: TR-UAS-bla HEK293, beta-lactamase ratio, antagonist mode, 18 h
Outline: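 Inhibition of T3-driven (0.4nM final) beta-lactamase reporter activity was measured over 0.59 nM to 92 uM compound after 18 h at 37 C. The cells were GripTite HEK293 TR-UAS-bla in charcoal/dextran-stripped serum, with CCF4 ratio read-out and IC50 from Hill fits.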

[2] = target: Luciferin 4-monooxygenase (Photinus pyralis) (UniProt P08659); assay: Biochemical firefly luciferase enzyme assay for NPC (AID 624030); also: nearly all actives have a fitted effect of over 70% in size; also: potency is read from the fitted curve at half-maximal effect; details: purified P. pyralis luciferase, luminescence, 5 min; series mostly up to 58.6 µM
Outline: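 Direct inhibition of firefly luciferase enzyme (10 nM final, 50 mM Tris Acetate) assessed by luminescence within 5 minutes. Percent activity scaled between DMSO and PTC124 positive control, with concentration-effect curves classified by fit quality and response.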

[3] = S16 Schwann cell viability assay (CellTiter-Glo assay) (AID 624031); details: S16 rat Schwann cells viability, 24 h; series mostly up to 57.5 µM;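 also: cellular ATP luminescence as a viability measure; nearly all actives have a fitted effect of over 70% in size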
Outline: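 This viability control uses native rat S16 Schwann cells grown in DMEM plus 10% FBS. After a 24 h compound treatment at 37 °C, CellTiter-Glo luminescence reports ATP content, scaled against DMSO-treated and cell-free wells.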

[4] = target: Glutaminase kidney isoform, mitochondrial (Homo sapiens) (UniProt O94925); assay: qHTS for Inhibitors of Glutaminase (GLS): LOPAC Validation (AID 624146); details: glutaminase enzyme activity inhibition; series mostly up to 46.1 µM; also: nearly all actives have a fitted effect of over 60% in size; also: potency is read from the fitted curve at half-maximal effect
Outline: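 hKGA in 45 mM KH2PO4 (pH 8.2), 0.02% Tween-20 with compound, then 1mM L-Glutamine (stock as added) plus glutamate oxidase/HRP/Amplex red coupling mix. Fluorescence read initially and after 30 min at RT; signal change reflects glutamate formation.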

[5] = qHTS of Trypanosoma Brucei Inhibitors: LOPAC Validation (AID 624147); details: purified enzyme assay, luminescence, 45 min; series mostly up to 57.5 µM
Outline: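 Screened from lowest to highest concentration, compounds were pinned into TbPYK/substrate mixtures, and ADP (130 uM final) was added. Plates sat at room temperature for 45 min prior to Kinase-Glo Plus detection by luminescence.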

[6] = target: Glucagon-like peptide 1 receptor (Homo sapiens) (UniProt P43220); assay: qHTS of GLP-1 Receptor Agonists: LOPAC Validation (AID 624148); details: GLP-1R agonist cell assay; series mostly up to 46.1 µM;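 also: luminescence from a luciferase reporter switched on by cAMP; higher luminescence signal means agonism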
Outline: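 Agonism scored as increased luciferase luminescence driven by cAMP in HEK293 clones carrying GLP-1R. Cells settled 12 hours, received compound for 4-6 hr at 37 deg C, 5% CO2, and were read after 12 min detection reagent at RT.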

[7] = target: Voltage-gated inwardly rectifying potassium channel KCNH2 (Homo sapiens) (UniProt Q12809); assay: qHTS Assay for Small Molecule Inhibitors of the Human hERG Channel Activity (AID 588834); details: U2OS BacMam hERG, FluxOR thallium flux fluorescence; series mostly up to 46.1 µM;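 also: lower thallium flux fluorescence means stronger hERG block; nearly all actives have a fitted effect of over 50% in size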; also: potency is read from the fitted curve at half-maximal effect
Outline: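 Concentration-response qHTS measuring drop in thallium-sensitive dye signal. U2OS cells carrying BacMam hERG; compound exposure ~10 min, then stimulation buffer and 2 min read at 1 sec intervals.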

[8] = S16 Schwann cell PMP22 intronic element firefly luciferase assay (AID 624032); details: S16 rat Schwann cells, PMP22 element FLuc, 24 h; series mostly up to 57.5 µM; also: nearly all actives have a fitted effect of over 30% in size
Outline: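 Luciferase reporter of PMP22 intronic-element expression in stably transfected S16 rat Schwann cells, read by ONE-Glo luminescence after 24 h compound exposure at 37 C. Activity scaled between DMSO (0%) and positive-control PTC124; concentration-effect curves quality-classified.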

[9] = S16 Schwann cell PMP22 intronic element beta-lactamase assay (AID 624044; calls by dose curve; also: nearly all actives have a fitted effect of over 15% in size; also: potency is read from the fitted curve at half-maximal effect); details: S16 rat Schwann cells, PMP22 element beta-lactamase FRET, 24 h; series mostly up to 38.3 µM
Outline: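 Rat S16 Schwann cells with beta-Lac driven by a PMP22 intronic element, compound-treated 24 h at 37 °C. LiveBLAzer FRET B/G read: 460 nm normalized to potassium clavulanate vs DMSO; 535 nm FRET as viability; concentration-effect curves classified.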

[10] = qHTS of Nrf2 Activators: LOPAC Validation (AID 624149); details: Nrf2/ARE reporter cell assay; series mostly up to 46.1 µM
Outline: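 AREc32 cells carrying an ARE-driven firefly luciferase were grown overnight in OPTI-MEM with 5% FBS, then exposed to compounds for 24 hr at 37 deg C. Luciferase signal was read after 30 min with Steady-Glo at RT.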

Chain of Glutaminase kidney isoform, mitochondrial (Homo sapiens) (O94925 whole entry, looked up, canonical isoform): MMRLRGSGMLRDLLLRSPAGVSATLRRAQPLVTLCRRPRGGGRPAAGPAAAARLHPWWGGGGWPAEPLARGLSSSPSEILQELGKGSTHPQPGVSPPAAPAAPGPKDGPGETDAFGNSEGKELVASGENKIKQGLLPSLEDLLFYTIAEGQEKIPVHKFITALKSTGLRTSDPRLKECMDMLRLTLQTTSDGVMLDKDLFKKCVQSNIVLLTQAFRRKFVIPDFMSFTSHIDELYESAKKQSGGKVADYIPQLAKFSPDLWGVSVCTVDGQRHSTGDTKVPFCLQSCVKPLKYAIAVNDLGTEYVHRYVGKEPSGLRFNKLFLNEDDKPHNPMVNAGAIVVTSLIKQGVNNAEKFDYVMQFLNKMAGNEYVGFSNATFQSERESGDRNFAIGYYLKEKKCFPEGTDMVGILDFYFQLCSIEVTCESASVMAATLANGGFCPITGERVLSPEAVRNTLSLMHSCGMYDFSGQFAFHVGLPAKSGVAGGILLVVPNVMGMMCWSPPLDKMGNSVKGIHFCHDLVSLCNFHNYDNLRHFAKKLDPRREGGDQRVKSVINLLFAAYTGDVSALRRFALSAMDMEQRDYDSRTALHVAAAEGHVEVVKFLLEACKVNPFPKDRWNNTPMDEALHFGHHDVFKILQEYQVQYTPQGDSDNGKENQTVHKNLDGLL
Chain of Thyroid hormone receptor beta (Homo sapiens) (P10828 whole entry, looked up): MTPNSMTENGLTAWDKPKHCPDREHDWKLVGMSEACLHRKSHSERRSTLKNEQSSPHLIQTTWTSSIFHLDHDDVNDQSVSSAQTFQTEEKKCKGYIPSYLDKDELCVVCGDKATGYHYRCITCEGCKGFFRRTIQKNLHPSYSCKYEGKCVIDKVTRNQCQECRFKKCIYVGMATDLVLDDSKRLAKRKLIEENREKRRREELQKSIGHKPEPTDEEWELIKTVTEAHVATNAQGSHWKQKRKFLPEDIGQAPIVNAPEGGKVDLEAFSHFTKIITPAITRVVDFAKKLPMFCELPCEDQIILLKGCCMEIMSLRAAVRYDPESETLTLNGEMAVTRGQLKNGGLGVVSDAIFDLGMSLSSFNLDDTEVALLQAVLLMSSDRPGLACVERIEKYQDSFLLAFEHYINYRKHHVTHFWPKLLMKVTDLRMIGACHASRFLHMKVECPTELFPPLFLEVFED
Chain of Luciferin 4-monooxygenase (Photinus pyralis) (P08659 whole entry, looked up): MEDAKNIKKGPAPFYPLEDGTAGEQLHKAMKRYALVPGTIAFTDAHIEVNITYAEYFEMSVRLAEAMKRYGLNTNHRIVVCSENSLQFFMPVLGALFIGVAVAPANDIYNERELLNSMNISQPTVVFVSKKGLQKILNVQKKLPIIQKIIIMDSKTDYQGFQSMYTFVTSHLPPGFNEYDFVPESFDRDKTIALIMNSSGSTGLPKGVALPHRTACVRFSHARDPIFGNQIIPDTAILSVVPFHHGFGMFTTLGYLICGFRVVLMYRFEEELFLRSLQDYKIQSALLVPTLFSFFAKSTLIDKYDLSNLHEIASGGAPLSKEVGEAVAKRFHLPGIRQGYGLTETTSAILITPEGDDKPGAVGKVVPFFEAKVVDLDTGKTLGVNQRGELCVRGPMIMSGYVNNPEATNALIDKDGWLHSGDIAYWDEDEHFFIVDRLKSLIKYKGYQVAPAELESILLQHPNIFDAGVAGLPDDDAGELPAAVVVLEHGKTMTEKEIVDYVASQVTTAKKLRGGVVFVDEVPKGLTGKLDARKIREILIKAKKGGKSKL
Chain of Glucagon-like peptide 1 receptor (Homo sapiens) (P43220 whole entry, looked up): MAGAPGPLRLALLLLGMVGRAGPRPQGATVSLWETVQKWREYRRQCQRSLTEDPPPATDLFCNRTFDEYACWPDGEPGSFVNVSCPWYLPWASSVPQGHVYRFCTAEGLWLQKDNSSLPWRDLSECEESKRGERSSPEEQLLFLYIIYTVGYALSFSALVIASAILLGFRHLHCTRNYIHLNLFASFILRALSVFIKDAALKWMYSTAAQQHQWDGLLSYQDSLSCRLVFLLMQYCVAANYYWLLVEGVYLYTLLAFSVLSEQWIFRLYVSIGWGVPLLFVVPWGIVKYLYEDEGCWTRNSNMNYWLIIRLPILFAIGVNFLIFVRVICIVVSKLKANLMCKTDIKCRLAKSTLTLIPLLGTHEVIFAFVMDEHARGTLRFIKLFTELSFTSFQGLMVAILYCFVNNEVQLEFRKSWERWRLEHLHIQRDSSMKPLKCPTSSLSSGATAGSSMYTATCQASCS
Chain of Voltage-gated inwardly rectifying potassium channel KCNH2 (Homo sapiens) (Q12809 whole entry, looked up): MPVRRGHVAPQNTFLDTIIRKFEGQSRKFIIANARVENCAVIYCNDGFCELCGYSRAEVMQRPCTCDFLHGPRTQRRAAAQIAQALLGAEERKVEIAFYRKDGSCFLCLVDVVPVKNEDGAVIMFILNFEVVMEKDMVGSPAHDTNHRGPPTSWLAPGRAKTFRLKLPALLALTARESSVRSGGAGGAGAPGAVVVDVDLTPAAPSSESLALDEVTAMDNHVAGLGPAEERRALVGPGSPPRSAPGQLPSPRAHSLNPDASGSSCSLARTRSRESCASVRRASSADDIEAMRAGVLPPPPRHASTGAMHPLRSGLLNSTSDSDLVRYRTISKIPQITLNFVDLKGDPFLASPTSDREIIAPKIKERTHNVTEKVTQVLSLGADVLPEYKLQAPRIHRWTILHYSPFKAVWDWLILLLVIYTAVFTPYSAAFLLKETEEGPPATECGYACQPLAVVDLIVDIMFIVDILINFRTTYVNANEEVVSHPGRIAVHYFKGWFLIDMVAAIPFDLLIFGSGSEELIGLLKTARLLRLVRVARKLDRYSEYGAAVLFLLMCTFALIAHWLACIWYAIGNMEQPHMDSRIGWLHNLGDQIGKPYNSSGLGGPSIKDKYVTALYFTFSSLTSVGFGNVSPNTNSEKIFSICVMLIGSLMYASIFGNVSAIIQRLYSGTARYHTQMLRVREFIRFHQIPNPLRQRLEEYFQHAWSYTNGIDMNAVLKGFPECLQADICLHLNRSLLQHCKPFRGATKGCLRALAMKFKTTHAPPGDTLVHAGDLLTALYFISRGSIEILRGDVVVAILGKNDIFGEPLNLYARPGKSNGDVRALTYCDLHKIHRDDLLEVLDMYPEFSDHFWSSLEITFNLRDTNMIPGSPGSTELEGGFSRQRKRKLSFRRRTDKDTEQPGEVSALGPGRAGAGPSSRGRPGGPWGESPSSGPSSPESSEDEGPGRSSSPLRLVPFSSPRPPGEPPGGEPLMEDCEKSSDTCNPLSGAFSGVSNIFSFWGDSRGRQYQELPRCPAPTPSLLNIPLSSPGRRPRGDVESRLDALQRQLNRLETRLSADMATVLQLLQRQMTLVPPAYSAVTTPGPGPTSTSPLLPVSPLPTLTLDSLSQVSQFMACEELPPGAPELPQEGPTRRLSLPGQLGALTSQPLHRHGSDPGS

SMILES	activity change % (negative = inhibition) [1]	Potency [2]	Potency [3]	Potency [4]	Potency [5]	Potency [6]	Potency [7]	Potency [8]	Potency [9]	outcome [10]
O=C(CCCN1CCC(O)(c2ccc(Cl)cc2)CC1)c1ccc(F)cc1	-36.9%	inactive	inactive	inactive	inactive	inactive	–	–	–	–
CS(=O)(=O)CCNCc1ccc(-c2ccc3ncnc(Nc4ccc(OCc5cccc(F)c5)c(Cl)c4)c3c2)o1	–	inactive	inactive	–	–	–	inactive	inactive	inactive	–
Nc1c2c(nc3ccccc13)CCCC2	-14.9%	inactive	inactive	inactive	inactive	inactive	–	–	–	inactive
CC(=O)OCC(CCn1cnc2cnc(N)nc21)COC(C)=O	–	inactive	inactive	–	–	–	inactive	inactive	–	–
COc1ccc2[nH]cc(CCNC(C)=O)c2c1	-14% and 1.14% and 10.4%	inactive	inactive	inactive	inactive	inactive	inactive	inactive	–	inactive
CCOC(=O)C(C)(C)Oc1ccc(Cl)cc1	7.19%	inactive	inactive	inactive	inactive	inactive	inactive	inactive	inactive	inactive
Cc1cn([C@H]2C[C@H](N=[N+]=[N-])[C@@H](CO)O2)c(=O)[nH]c1=O	5.41% and 12%	inactive	inactive	inactive	inactive	inactive	inactive	–	–	inactive
CC1(C)O[C@H]2CC(=O)OC[C@]23[C@H]2CC[C@@]4(C)[C@H](c5ccoc5)OC(=O)[C@H]5O[C@]54[C@]2(C)C(=O)C[C@@H]13	–	–	–	–	–	–	inactive	–	–	–
COC(=O)Nc1nc2ccc(C(=O)c3cccs3)cc2[nH]1	–	inactive	inactive	inactive	inactive	inactive	inactive	inactive	2.24 µM (active)	inactive
CN(C)c1nc(N(C)C)nc(N(C)C)n1	–	inactive	inactive	inactive	inactive	inactive	inactive	inactive	inactive	inactive
Clc1ccc(C(c2ccccc2Cl)C(Cl)Cl)cc1 (stereo unspecified)	-34.3%	inactive	inactive	inactive	inactive	inactive	31.6 µM (active) and 10 µM (active) and 5.62 µM (active)	–	–	inactive
Cc1cn([C@H]2C=C[C@@H](CO)O2)c(=O)[nH]c1=O	3.32% and -6.39%	inactive	inactive	inactive	inactive	inactive	inactive	inactive	–	inactive
CN(C)CCOC(c1ccccc1)c1ccccc1	-3.52%	–	inactive	–	inactive	inactive	–	inactive	–	inactive
O=c1c(-c2ccc(O)cc2)coc2cc(O)cc(O)c12	-35.3%	9.07 µM (active)	inactive	inactive	inactive	inactive	inactive	inactive	25.1 µM (active)	inactive
C[C@@H]1CC(=O)NN=C1c1ccc(NN=C(C#N)C#N)cc1	–	–	–	–	–	–	inactive	–	–	–
N[C@@H](Cc1c[nH]c2ccc(O)cc12)C(=O)O	-8.63%	–	inactive	1.12 µM (active)	inactive	inactive	inactive	inactive	inactive	inactive
Cn1c(=O)c2[nH]cnc2n(C)c1=O	-10.4%	inactive	inactive	–	inactive	inactive	–	–	–	inactive
CC1(CN2CCC(n3c(=O)[nH]c4ccccc43)CC2)OCc2ccccc2-n2cccc21 (stereo unspecified)	–	inactive	–	–	–	–	11.2 µM (active)	–	–	–
O=C1N(c2ccccc2)c2ccccc2C1(Cc1ccncc1)Cc1ccncc1	–	inactive	inactive	inactive	inactive	inactive	inactive	inactive	inactive	inactive
Cc1ccc(-c2cc(C(F)(F)F)nn2-c2ccc(S(N)(=O)=O)cc2)cc1	17.3%	inactive	inactive	–	–	–	–	–	inactive	–
O=C(c1ccc(F)cc1)C1CCN(CCn2c(=O)[nH]c3ccccc3c2=O)CC1	–	inactive	inactive	inactive	inactive	inactive	3.55 µM (active) and 562 nM (active)	inactive	inactive	inactive
CC(C)NCC(O)c1ccc(O)c(O)c1 (stereo unspecified)	-0.838% and 16%	inactive	inactive	–	inactive	–	inactive	–	inactive	inactive
NCCS(=O)(=O)O	-15.9%	inactive	inactive	inactive	inactive	inactive	inactive	inactive	inactive	inactive

SMILES	activity change % (negative = inhibition) [1]	Potency [2]	Potency [3]	Potency [4]	Potency [5]	Potency [6]	Potency [7]	Potency [8]	Potency [9]	outcome [10]
CC(C)C(=O)Nc1ccc([N+](=O)[O-])c(C(F)(F)F)c1	-0.269% and 16%	inactive	inactive	inactive	inactive	inactive	inactive	–	–	inactive
NS(=O)(=O)c1cc2c(cc1Cl)NCNS2(=O)=O	-1.87% and 13.1%	inactive	inactive	inactive	inactive	inactive	inactive	inactive	–	inactive
Nc1ccn([C@H]2CC[C@@H](CO)O2)c(=O)n1	1.36% and 5.95%	inactive	–	inactive	inactive	inactive	inactive	–	–	inactive
Cn1cnc2c1c(=O)[nH]c(=O)n2C	8.64%	inactive	inactive	inactive	inactive	inactive	–	inactive	inactive	inactive
CN(Cc1cnc2nc(N)nc(N)c2n1)c1ccc(C(=O)N[C@@H](CCC(=O)O)C(=O)O)cc1	-21.4%	inactive	inactive	inactive	inactive	inactive	inactive	inactive	–	inactive
C[C@](N)(Cc1ccc(O)c(O)c1)C(=O)O	1.38%	inactive	inactive	inactive	–	inactive	inactive	inactive	–	inactive
CC(C)(Oc1ccc(C2CC2(Cl)Cl)cc1)C(=O)O (stereo unspecified)	-9.34%	inactive	inactive	inactive	inactive	inactive	inactive	inactive	–	inactive
CC(C)Cc1ccc(C(C)C(=O)O)cc1 (stereo unspecified)	-8.69%	inactive	inactive	inactive	inactive	inactive	inactive	inactive	–	inactive
CCC1(c2ccccc2)C(=O)NCNC1=O	-16.1%	inactive	inactive	inactive	inactive	inactive	inactive	inactive	–	inactive
COc1ccccc1OCC(O)CN1CCN(CC(=O)Nc2c(C)cccc2C)CC1 (stereo unspecified)	–	inactive	inactive	inactive	inactive	inactive	inactive	inactive	inactive	inactive
COc1cc2c(c(OC)c1OC)-c1ccc(OC)c(=O)cc1[C@@H](NC(C)=O)CC2	–	inactive	inactive	inactive	inactive	inactive	inactive	–	–	inactive
COc1ccccc1N1CCN(CC(O)COc2cccc3ccccc23)CC1 (stereo unspecified)	–	inactive	–	–	inactive	inactive	3.16 µM (active) and 794 nM (active)	–	–	inactive
O=c1c(O)c(-c2ccc(O)c(O)c2)oc2cc(O)cc(O)c12	–	–	inactive	–	inactive	inactive	inactive	inactive	inactive	–
CC(C)NCC(O)COc1ccc(CCOCC2CC2)cc1 (stereo unspecified)	–	inactive	inactive	inactive	inactive	inactive	inactive	inactive	–	inactive
CC[N+](CC)(CC)CCOc1cccc(OCC[N+](CC)(CC)CC)c1OCC[N+](CC)(CC)CC	–	inactive	inactive	inactive	–	inactive	inactive	inactive	–	inactive
CS(=O)(=O)Nc1ccc([N+](=O)[O-])cc1Oc1ccccc1	–	inactive	inactive	–	–	inactive	inactive	inactive	–	inactive
Clc1ccc2nsnc2c1NC1=NCCN1	–	inactive	inactive	inactive	inactive	inactive	inactive	inactive	–	inactive
NC12CC3CC(CC(C3)C1)C2	–	inactive	inactive	inactive	inactive	inactive	inactive	–	–	inactive
COc1cc2nc(N3CCN(C(=O)c4ccco4)CC3)nc(N)c2cc1OC	–	inactive	–	inactive	inactive	inactive	inactive	–	–	inactive
CCOC(=O)c1ncn2c1CN(C)C(=O)c1cc(F)ccc1-2	–	inactive	inactive	inactive	inactive	inactive	inactive	inactive	–	inactive
NCCCCCC(=O)O	–	inactive	inactive	inactive	inactive	inactive	inactive	inactive	–	inactive
NC(=O)NO	–	inactive	inactive	8.91 µM (active)	inactive	inactive	inactive	inactive	–	inactive
